# Reference: the supplement of paper PMC10338343
# ± gives the standard deviation.
# System: MILI (PIWIL2) piRISC loaded with L1MC piRNA (26 nt)
# Assay: pre-steady-state target cleavage rate (min^-1); guide: L1MC piRNA 5'p-UAACUAAAUACUAUGCAAGCUGUAGG; MIWI and MILI are mouse PIWI proteins and EfPiwi is from a freshwater sponge; tags in brackets are library labels; higher = faster piRNA-guided slicing of the target
# Conditions: auxiliary factor: 500 nM mouse GTSF1
# Procedure, shortened: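 The pre-steady-state cleavage rate came from a burst-and-steady-state fit to pooled data from three Cleave-'n-Seq trials, in which uncleaved targets were sequenced and normalised to depth and to weakly complementary targets. Each reaction held 0.1 nM transcribed, DNA-blocked target RNA library and 1 nM active affinity-purified piRISC carrying one synthetic guide, with or without 500 nM GTSF1 partner protein, in HEPES–potassium acetate buffer at 33 °C for 0–8 or 0–960 min. k3 was capped at 0.0001 min^-1.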
row,Sequence,pre-steady-state target cleavage rate
1,UCCUGGUACAGCUUGCAUAGAUAUUAGUUA,0.0155 ± 0.005
2,UCCUGGUACAGCUAGCAUAGUAUUUAGAAA,0.0357 ± 0.013
3,UCCUGGAUGUCGAUGCAAAGUAUUAAGUUA,0.00433 ± 0.0038
4,UCCUGGAUGUCCUUGCAUAGUAUUUACUUA,0.0499 ± 0.013
5,UCCUGGAUGUCCAUGCAUAGUAAUUAGUUA,0.0249 ± 0.0072
6,UCCUGGAUGUCGUUGCAUAGUAUUUCGUUA,0.0162 ± 0.0076
7,UCCUGGAUGUCGAUGCAUAGUAUUUAGCUUA,0.0496 ± 0.014
8,UCCUGCUACUCGUUGCAUAGUAUUUUCAAA,0.0428 ± 0.014
9,UCCUGGAUGUGCUUGCAUAGUAAAUAGUUA,0.0601 ± 0.012
10,UCCUGGAUCAGCUUGCAUAGUAUUUCAGUUA,0.162 ± 0.028
11,UCCUGGAUGAGCUUGCAUACUAUUUUGUUA,0.0073 ± 0.005
12,UCCUGGUACAGCUAGCAUAGUAUUUUCAAA,0.0662 ± 0.02
13,UCCUGGAACUCCUUGCAUAGUAUUUUCAAA,0.0315 ± 0.0074
14,UCCUGGAUGUCGAUGCAUAGUAUUUAGUGUA,0.149 ± 0.045
15,UCCUGGAACAGCAUGCAUAGUAUUUAGAAA,0.196 ± 0.025
16,UCCUGGAUGUCCUUGCAUAGUAUUUAUGUUA,0.0185 ± 0.0059
17,UCCUCCUAGUCCUUGCAUAGUAUUUUCAAA,0.0344 ± 0.013
18,UCCUGGUACACCUUGGAUAGUAUUUAGUUA,0.223 ± 0.069

row,Sequence,pre-steady-state target cleavage rate
1,UCCUGGAUCAGCUUGCAUAGUAUUAUGAAA,0.0664 ± 0.016
2,UCCUGGAUGUCGAAGCAUAGUAUUCAGUUA,0.00908 ± 0.0042
3,UCCUGGAUGUCCUUGCAUAGUAUUAAGAUA,0.00928 ± 0.0043
4,UCCUGGAUGUCGAAGCAUAGUAUUUAGUAA,0.0199 ± 0.0047
5,UCCUGGAUCAGCUUGCAUAGUUUUUACAAA,0.012 ± 0.0052
6,UCCUGGAUGUGCUAGCAUAGUAUUUAGAAA,0.0422 ± 0.012
7,UCCUGGAUGUCCUUGCAUAGUAUUUUGUUA,0.0499 ± 0.0089
8,UCCUGGAUGUGCUUGCAAUAGUAUUUAGUUA,0.00398 ± 0.0037
9,UCCUGGAUCAGCUUGCUAUGUAUUUACAAA,0.00475 ± 0.0036
10,UCCUGGUAGUCCUUGCAUAGUAUUUACAAA,0.00835 ± 0.0045
11,UCCUGGAUGUCCUUGCAUUGAAUUUAGUUA,0.00493 ± 0.0046
12,UCCUGGAUCAGCUUGCUAUGUAUUUAGUAA,0.00621 ± 0.0032
13,UCCUGGAUCAGCUUGCAUAGUUUUUAGUAA,0.0337 ± 0.0089
14,UCCUGGAUGUCGAUGCAUACUAUUUAGUUA,0.0178 ± 0.0056
15,UCCUGGAUCAGCUUGCUAAGUAUUUACAAA,0.0261 ± 0.0085
16,UCCUGCUACAGCUUGCAUAGUAAAAAGAAA,0.0111 ± 0.0048
17,UCCUGGAUGUCGUAGCAUAGUAUUUAGUAA,0.0538 ± 0.01
